Among the test systems are NCI-H23 lung; NCI-H322M lung; HOP-62 NSCLC; NCI-H460 lung; HOP-92 NSCLC; NCI-H522 lung; A549/ATCC NSCLC; 786-0 renal; DU-145 prostate; K-562 leukemia; MALME-3M melanoma; MDA-MB-231 breast; RXF 393 renal; SF-268 CNS; SF-295 CNS; SF-539 CNS; UACC-257 melanoma; M14 melanoma; HCT-15 colon.
What all share (assay): NCI-60 one-dose screen, 48 h (100 = growth as untreated, 0 = no growth, -100 = all killed)
What all share (conditions): 10 µM unless noted

The panel holds about 83,000 compounds, 20% with a hit somewhere; the sample as a whole holds those more often.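 Single-dose data. Exposure time 48 hours. Values below 10 considered active.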 A number with no mark means an inactive call. The source made the active and inactive calls.

For `O=c1c2cc(F)ccc2sc2c(NCCN3CCCC3)nc3ccccc3c12`, the growth is 77.1% in the test with NCI-H23 lung; 69% in the test on NCI-H322M lung; 67.6% in the test on HOP-62 NSCLC; 12.3% with NCI-H460 lung; 27.5% with HOP-92 NSCLC; 63.8% with NCI-H522 lung. In addition, the growth in the test with A549/ATCC NSCLC was 53.7%; in the test with 786-0 renal, 55.6%; with DU-145 prostate, 45.8%; with K-562 leukemia, -43.2% (active); in the test on MALME-3M melanoma, 83%; in the test with MDA-MB-231 breast it was 30.8%. The growth in the test with RXF 393 renal was 38.3%; in the test with SF-268 CNS, 47%; in the test with SF-295 CNS, 85.6%; with SF-539 CNS it was 61.8%; in the test on UACC-257 melanoma it was 92%; in the test with M14 melanoma, 15.1%. In addition, in the test on HCT-15 colon, the growth is 27.6%.
For `CC(=O)c1ccc(NC(=O)Nc2ccc(S(=O)(=O)Nc3ccc(Cl)nn3)cc2)cc1`, the growth in the test with NCI-H23 lung was 96.4%; in the test with NCI-H322M lung, 95.8%; in the test with HOP-62 NSCLC, 95.9%; in the test with NCI-H460 lung, 109%; with HOP-92 NSCLC, 106%; in the test on NCI-H522 lung it was 96.9%. Also, the growth in the test on A549/ATCC NSCLC was 103%; in the test with 786-0 renal, 108%; in the test with DU-145 prostate it was 110%; with K-562 leukemia it was 103%; in the test on MALME-3M melanoma, 100%; in the test with MDA-MB-231 breast, 96.7%. In addition, the growth with RXF 393 renal is 117%; in the test with SF-268 CNS it was 99.2%; with SF-295 CNS, 103%; in the test on SF-539 CNS, 97.6%; in the test on UACC-257 melanoma, 99.4%; in the test on M14 melanoma, 111%. The growth in the test on HCT-15 colon was 107%.
As for `CNCCNc1nc2ccccc2c2c(=O)c3cccc(OC)c3sc12`, the growth is 47.1% in the test on NCI-H23 lung; 33.8% in the test with NCI-H322M lung; 34.1% with HOP-62 NSCLC; -68.2% (active) in the test on NCI-H460 lung; 5.16% (active) in the test with HOP-92 NSCLC; 27.5% with NCI-H522 lung. Besides, the growth in the test with A549/ATCC NSCLC was 17.9%; with 786-0 renal, 26.5%; in the test on DU-145 prostate, 12.6%; with K-562 leukemia, -39% (active); with MALME-3M melanoma, 59.6%; in the test with MDA-MB-231 breast, 13.8%. For the same compound, the growth in the test with RXF 393 renal is 41.5%; in the test with SF-268 CNS it was 37.8%; with SF-295 CNS, 52.6%; in the test with SF-539 CNS it was 34.9%; in the test with UACC-257 melanoma, 64%; with M14 melanoma, -71.3% (active). Further, in the test with HCT-15 colon, the growth is -39.9% (active).
In the case of `O=C(NCc1ccco1)C1CN(c2ccc(Cl)cc2)N(c2ccc(Cl)cc2)C1=O` (centres undefined), the growth was 59.5% with NCI-H23 lung; 68.2% in the test with NCI-H322M lung; 48.6% in the test on HOP-62 NSCLC; 14.4% in the test with NCI-H460 lung; 78.1% in the test on HOP-92 NSCLC; 39.3% in the test on NCI-H522 lung. The growth in the test with A549/ATCC NSCLC is 40.1%; in the test with 786-0 renal, 37.6%; in the test on DU-145 prostate it was 70.1%; in the test on K-562 leukemia it was 17.9%; in the test on MALME-3M melanoma it was 37.2%; with MDA-MB-231 breast, 59.1%. Also, the growth in the test with RXF 393 renal is 58.2%; in the test with SF-268 CNS, 50.9%; in the test with SF-295 CNS it was 30.1%; in the test on SF-539 CNS it was 49.4%; with UACC-257 melanoma, 69.1%; in the test with M14 melanoma, 32.1%. For the same compound, in the test with HCT-15 colon, the growth is 28.4%.
For `COc1ccccc1C1=C(Br)C(=O)c2nc(C)ccc2C1=O`, the growth is 93.4% with NCI-H23 lung; 100% in the test with NCI-H322M lung; 106% with HOP-62 NSCLC; 99.4% in the test with NCI-H460 lung; 86.3% in the test on HOP-92 NSCLC; -38% (active) in the test on NCI-H522 lung. For the same compound, the growth with A549/ATCC NSCLC is 109%; in the test with 786-0 renal, 104%; with DU-145 prostate, 109%; in the test on K-562 leukemia, 65%; in the test with MALME-3M melanoma it was 62.4%; in the test with MDA-MB-231 breast, 96.6%. Also, the growth with RXF 393 renal was 102%; in the test on SF-268 CNS it was 97.5%; in the test with SF-295 CNS it was 98.6%; in the test on SF-539 CNS, 105%; in the test on UACC-257 melanoma it was 99.6%; in the test on M14 melanoma, 93.7%. Moreover, the growth in the test with HCT-15 colon was 96.7%.
For the compound `OCCNc1nc(Nc2ccc(C3=NN(c4cc(Cl)cc(Cl)c4)C(c4ccc(C(F)(F)F)cc4)C3)cc2)nc(N2CCOCC2)n1` (centres undefined), the growth in the test on NCI-H23 lung is 76%; in the test on NCI-H322M lung, 80.3%; with HOP-62 NSCLC, 74.5%; in the test with NCI-H460 lung, 46.4%; in the test on HOP-92 NSCLC, 98.6%; in the test on NCI-H522 lung, 85.3%. Moreover, the growth in the test with A549/ATCC NSCLC was 59.2%; in the test with 786-0 renal, 42.7%; in the test on DU-145 prostate it was 82.7%; with K-562 leukemia, 53.9%; in the test with MALME-3M melanoma it was 90%; in the test on MDA-MB-231 breast it was 59.7%. Further, the growth was 19.7% in the test on RXF 393 renal; 74.1% in the test with SF-268 CNS; 71% with SF-295 CNS; 54.3% with SF-539 CNS; 94.5% in the test on UACC-257 melanoma; 90.5% in the test on M14 melanoma. For the same compound, the growth with HCT-15 colon is 49.3%.
Regarding `COc1ccc2occ(C3=C(c4c[nH]c5ccccc45)C(=O)NC3=O)c2c1`, the growth was 62.2% in the test with NCI-H23 lung; 79% in the test on NCI-H322M lung; 41.6% with HOP-62 NSCLC; 22.5% in the test with NCI-H460 lung; 67.2% in the test with HOP-92 NSCLC; 33% in the test with NCI-H522 lung. For the same compound, the growth in the test with A549/ATCC NSCLC was 40.8%; in the test with 786-0 renal it was 74.7%; in the test on DU-145 prostate, 92.1%; in the test with K-562 leukemia, 21.6%; with MALME-3M melanoma it was 46.7%; in the test on MDA-MB-231 breast, 28%. Besides, the growth in the test with RXF 393 renal was 34.5%; in the test with SF-268 CNS, 52%; in the test on SF-295 CNS, 35.6%; with SF-539 CNS it was 51.8%; with UACC-257 melanoma, 76.3%; in the test on M14 melanoma it was 27.3%. Moreover, the growth with HCT-15 colon is 24.1%.
Turning to `O=c1c2cccc(F)c2sc2c(N3CCNCC3)nc3ccccc3c12`, the growth in the test with NCI-H23 lung was 51%; in the test with NCI-H322M lung it was 37.9%; in the test on HOP-62 NSCLC, 37.2%; with NCI-H460 lung, -77.2% (active); in the test on HOP-92 NSCLC, 35.3%; in the test with NCI-H522 lung, 48.6%. Besides, the growth in the test with A549/ATCC NSCLC was 21.8%; in the test on 786-0 renal, 37%; in the test on DU-145 prostate, 22.3%; with K-562 leukemia, -42.1% (active); with MALME-3M melanoma, 53.5%; with MDA-MB-231 breast it was 34.6%. Also, the growth with RXF 393 renal is 42.4%; in the test with SF-268 CNS, 41.4%; in the test with SF-295 CNS, 74.6%; with SF-539 CNS it was 48.9%; with UACC-257 melanoma it was 8.99% (active); in the test with M14 melanoma, -27.4% (active). Moreover, the growth in the test on HCT-15 colon is 5.87% (active).
For the compound `CNCCNc1nc2ccccc2c2c(=O)c3cc(OC)ccc3sc12`, the growth was 69.6% in the test on NCI-H23 lung; 38.8% with NCI-H322M lung; 41.2% in the test on HOP-62 NSCLC; -72.2% (active) with NCI-H460 lung; 23.9% with HOP-92 NSCLC; 9.6% (active) in the test on NCI-H522 lung. For the same compound, the growth is 24.6% in the test with A549/ATCC NSCLC; 10.7% in the test with 786-0 renal; -25.6% (active) with DU-145 prostate; -34% (active) in the test with K-562 leukemia; 67.1% with MALME-3M melanoma; 1.79% (active) with MDA-MB-231 breast. The growth in the test on RXF 393 renal was 42.4%; in the test on SF-268 CNS, 38.7%; in the test with SF-295 CNS, 87.3%; in the test with SF-539 CNS, 60%; in the test on UACC-257 melanoma, 73.1%; with M14 melanoma it was -62.5% (active). Further, the growth with HCT-15 colon was -31.8% (active).
Consider `CNC(=O)c1cc(Oc2ccc(CC(=O)Nc3cc(C(C)(C)C)cn3C)cc2)ccn1`, for which the growth is 50.2% with NCI-H23 lung; 93% in the test on NCI-H322M lung; 56% with HOP-62 NSCLC; 74.8% with NCI-H460 lung; 84% with HOP-92 NSCLC; 75.1% with NCI-H522 lung. Also, the growth was 68.9% with A549/ATCC NSCLC; 89.7% with 786-0 renal; 93.9% with DU-145 prostate; 35.5% with K-562 leukemia; 50.6% in the test with MALME-3M melanoma; 67.8% in the test with MDA-MB-231 breast. Further, the growth is 105% with RXF 393 renal; 86.4% in the test with SF-268 CNS; 45.4% in the test on SF-295 CNS; 68.3% in the test on SF-539 CNS; 56.5% with UACC-257 melanoma; 84.7% in the test on M14 melanoma. In the test with HCT-15 colon, the growth was 93.8%.
`COc1ccc(/C=C/C(=O)c2ccc(Nc3nc(NCCO)nc(Nc4ccc(Cl)cc4)n3)cc2)cc1`: the growth in the test with NCI-H23 lung was 89.6%; in the test on NCI-H322M lung, 93.6%; with HOP-62 NSCLC it was 87.8%; in the test on NCI-H460 lung, 61.7%; in the test on HOP-92 NSCLC, 86.7%; in the test with NCI-H522 lung, 71.6%. Also, the growth was 50.2% in the test with A549/ATCC NSCLC; 63.9% in the test with 786-0 renal; 71.4% in the test on DU-145 prostate; 62.3% in the test with K-562 leukemia; 97.2% with MALME-3M melanoma; 70% in the test on MDA-MB-231 breast. Besides, the growth in the test with RXF 393 renal was 66.3%; with SF-268 CNS, 65.7%; with SF-295 CNS, 93.6%; with SF-539 CNS it was 74.9%; in the test with UACC-257 melanoma, 100%; in the test on M14 melanoma it was 67.9%. For the same compound, the growth in the test with HCT-15 colon is 38.2%.

The record behind these values is PubChem BioAssay (NCI).
